Assay outcomes (PubChem BioAssay)
The list is not random: actives were taken first. Their share in the collection is about 6.8%.
Fluor 339 460: intrinsic fluorescence of library compounds, ex339/em460 – biochemical, MLSMR library, data from DPM-DC assay, artefact control, profiling panel. hit rate 5.5% among 65,000. AID 709. fluorescence fold increase at 10 µM. compound autofluorescence, ex339/em460 nm, NADH buffer; hits give high values; 1 = no-compound wells, NADH background;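 active means at 10 µM, mean starting fluorescence two-fold or more over control wells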;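 further: signal is the first read of a kinetic run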
Spn DPM-DC inh: S. pneumoniae DPM-DC inhibition; purified DPM-DC, PK/LDH coupled NADH fluorescence; calls only at 10 µM; hit rate 0.49% among 65,000;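 active means the 320 compounds with the highest percent inhibition in the single-dose primary screen, excluding strongly autofluorescent ones, cut at about 32% in these data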;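 further: kinetic rate of NADH fluorescence loss reporting ADP formed by the decarboxylase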
Spn MK inh: blocks S. pneumoniae mevalonate kinase; inhibition, % at 10 µM; purified MK, PK/LDH-coupled NADH absorbance 340 nm; hit rate 0.48% among 65,000; AID 555;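 active means ranked among the strongest by inhibition in the single 10 µM screen, a fixed top-ranked set picked for dose follow-up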
PMK inhibit: S. pneumoniae PMK inhibition; purified PMK, PK/LDH-coupled NADH absorbance 340 nm; AID 539; inhibition, % at 10 µM; hit rate 0.49% among 65,000;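 active means top-ranked compounds by inhibition in the single 10 µM screen, taking a fixed number of the strongest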;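 further: 0% = full reaction with DMSO carrier and 100% = background rate without enzyme reaction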
Abs 340nm: compound absorbs light at 340 nm. AID 708. compound absorbance at 340 nm, fold over control. 65,000 tested, under 10 active. fold change at 10 µM;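 active means at 10 µM dose, initial 340 nm absorbance at least 2 fold that of control wells; inactive means change under 2 fold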;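 further: initial absorbance extrapolated from kinetic A340 decline of NADH oxidation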
NADH enzymes: inhibitors of enzymes used to reach an NAD/NADH endpoint. coupled PK/LDH NADH assays, four targets. IC50, µM (series often up to 10 µM), for inactives: top-dose inhibition. hit rate 0.02% among 65,000;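 active means single-dose screening hits from any of four coupled enzyme assays that gave an IC50 when retested across doses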;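 further: the DPM-DC format reads NADH fluorescence rather than 340 nm absorbance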
* marks the source's active call; other numbers are inactive results; i = inactive; · = no result given; + = active, no number.

SMILES | Fluor 339 460 | Spn DPM-DC inh | Spn MK inh | PMK inhibit | Abs 340nm | NADH enzymes
O=S(=O)(c1ccccc1)N1CCN(c2ncnc3sc(-c4ccccc4)cc23)CC1 | 5.16* | · | 1.0 | 2.0 | 1.09 | 2.0%
COC(=O)C1=C(C)NC2=C(C(=O)CCC2)C1c1ccccn1 (stereo not drawn) | 2.14* | · | 4.0 | 5.0 | 1.1 | 5.0%
COc1ccc(C(=O)N(Cc2nc(-c3ccc(C)cc3)no2)C2CCCCC2)cc1OC | 1.09 | i | 12.0 | 9.0 | 1.02 | 7.0%
O=C(COC(=O)c1ccccn1)NCCCc1ccccc1 | 1.08 | i | 0.0 | 6.0 | 1.05 | 2.0%
CCn1cc(C(=O)NC2CCCCCC2)c2cc(OC)c(OC)cc2c1=O | 1.1 | i | 9.0 | 0.0 | 1.06 | 3.0%
COc1cc2c(cc1OC)-c1cc(N3CCCc4ccccc43)nc(=O)n1CC2 | 1.12 | i | 14.0 | 0.0 | 1.19 | 6.0%
Nc1c(C(=O)NC2CCCCC2)nsc1C(=O)OCC(=O)NC1CCCCC1 | 3.11* | i | 11.0 | 11.0 | 1.01 | 17.0%
COC(=O)C1=C(C)NC2=C(C(=O)CCC2)C1c1cccs1 (stereo not drawn) | 1.55 | i | 3.0 | 4.0 | 1.06 | 7.0%
O=C(NCc1cccnc1)C1CCCN(S(=O)(=O)c2ccccc2)C1 (stereo not drawn) | 1.1 | i | 3.0 | 0.0 | 1.03 | 1.0%
COCCNC(=O)c1cc2c(-c3ccc(Cl)cc3)nn(C)c2s1 | 2.16* | · | 0.0 | 7.0 | 1.06 | 4.0%
O=C(CN1CCOCC1)Nc1c2c(nc3ccccc13)N(Cc1ccccc1)CC2 | 3.71* | · | 8.0 | 12.0 | 1.06 | 10.0%
COCCCNC(=O)c1cc2c(-c3ccc(Cl)cc3)nn(C)c2s1 | 2.16* | · | 1.0 | 0.0 | 1.15 | 1.0%
O=C1Nc2ccc(S(=O)(=O)N3CCCCCC3)c3cccc1c23 | 2.12* | · | 4.0 | 11.0 | 1.09 | 8.0%
CCOc1ccc2[nH]c(=O)c(CN(Cc3ccccc3)C(=O)N3CCCC3)cc2c1 | 2.15* | i | 8.0 | 15.0 | 1.01 | 7.0%
Cc1cccc(OCC(O)Cn2c(-n3nc(C)cc3C)nc3c2c(=O)[nH]c(=O)n3C)c1 (stereo not drawn) | 2.92* | + | 13.0 | 11.0 | 0.98 | 19.0%
COC(=O)Nc1ccc2c(c1)N(C(=O)CCN1CCN3CCCC3C1)c1ccccc1S2 (stereo not drawn) | 1.13 | i | 12.0 | 12.0 | 1.02 | 8.0%
Cc1nnc2sc(-c3ccc(NC(=O)c4ccc(-c5ccc(Cl)cc5Cl)o4)cc3)nn12 | 3.87* | · | 11.0 | 1.0 | 1.14 | 6.0%
Cc1ccc(CNC(=O)c2cc3c(=O)n4ccccc4nc3n(CC3CCCO3)c2=N)cc1 (stereo not drawn) | 2.35* | · | 1.0 | 8.0 | 1.03 | 5.0%
CCc1nn(CC(=O)N2CCN(Cc3ccc4c(c3)OCO4)CC2)c(=O)c2cc3occc3n12 | 1.06 | i | 0.0 | 22.0 | 0.99 | 3.0%
COc1ccc(CCNc2oc(-c3ccc(C)cc3)nc2C#N)cc1OC | 2.13* | · | 2.0 | 13.0 | 1.1 | 8.0%
COc1ccccc1C(=O)NCCCn1cc(Br)c(C)n1 | 1.13 | i | 4.0 | 6.0 | 1.03 | 5.0%
COc1cc(OC)c2c(C)c(Cl)c(=O)oc2c1 | 3.66* | · | 0.0 | 9.0 | 1.08 | 5.0%
COc1ccc(-c2c3c(=O)n(C)c(=O)n(C)c3cn2-c2ccccc2)cc1 | 3.82* | · | 8.0 | 16.0 | 1.02 | 12.0%
Cc1cc(N2CCC(C(=O)NC3CCCCC3)CC2)nc(-c2ccccc2)n1 | 1.1 | i | 3.0 | 6.0 | 1 | 3.0%
O=C(c1cccs1)c1cn(CC(=O)N2CCc3ccccc3C2)c2ccccc12 | 1.03 | i | 6.0 | 0.0 | 1.03 | 4.0%
SMILES | Fluor 339 460 | Spn DPM-DC inh | Spn MK inh | PMK inhibit | Abs 340nm | NADH enzymes
COc1ccc(OC)c(C2C3CN(C(C)C)CC=C3C(C#N)=C(N)C2(C#N)C#N)c1 (stereo not drawn) | 1.46 | i | 12.0 | 6.0 | 0.99 | 6.0%
CCOC(=O)C(NC(=O)c1ccccc1)=C1C=C(C)OC(C)=C1 | 1.05 | i | 5.0 | 5.0 | 1.19 | 3.0%
CCOC(=O)C1=C(C)NC2=C(C(=O)CCC2)C1c1cccnc1 (stereo not drawn) | 2.08* | · | 11.0 | 8.0 | 1.09 | 10.0%
Cc1c(C(=O)COC(C)(C)C)[nH]c2ccccc12 | 1.03 | i | 6.0 | 0.0 | 1.02 | 4.0%
Cc1ccnc(NC(=O)CCC(=O)N(CC(=O)NC2CCCCC2)Cc2ccc3c(c2)OCO3)c1 | 1.07 | i | 4.0 | 9.0 | 0.99 | 5.0%
N#Cc1cc2c(=O)n3ccccc3nc2n(CCCn2ccnc2)c1=N | 1.73 | i | 3.0 | 14.0 | 1.03 | 8.0%
CC1CCN(C(=O)CSc2nc(N)c3c4c(sc3n2)CN(C)CC4)CC1 | 2.09* | · | 5.0 | 0.0 | 1.1 | 3.0%
CCOC(=O)c1cc2c(=O)n3ccccc3nc2n(C(C)C)c1=NC(=O)c1ccncc1 | 1.62 | + | 8.0 | 4.0 | 1.05 | 15.0%
Cc1ccc(OCC(=O)O)c(-n2nc3ccccc3n2)c1 | 1.21 | i | 7.0 | 12.0 | 1.04 | 8.0%
COc1cc(-c2noc(-c3cccs3)n2)cc(OC)c1OC | 1.11 | i | 5.0 | 11.0 | 1 | 6.0%
CCn1ncc(Br)c1C(=O)Nc1sc2c(c1C(=O)OC)CCC2 | 2.5* | i | 6.0 | 2.0 | 1.07 | 9.0%
CCCC(=O)Nc1ccc(-c2nc3cc(C)ccc3o2)cc1 | 2.34* | · | 2.0 | 0.0 | 1.11 | 1.0%
COc1ccc(-c2nc(N)n(C(C)=O)n2)cc1 | 1.12 | i | 2.0 | 9.0 | 1.05 | 4.0%
O=C(Cn1cccc1)N1CCN(C(c2ccccc2)c2ccccc2)CC1 | 1.03 | i | 7.0 | 11.0 | 0.98 | 12.0%
CC(=O)c1ccc(C(C)(C)c2ccc(C(C)=O)s2)s1 | 1.08 | i | 4.0 | 0.0 | 1.02 | 1.0%
Cc1cccc(NC(=O)Cn2c(C)c(C#N)c3ccccc32)c1C | 1.1 | i | 1.0 | 8.0 | 1.02 | 3.0%
CCC(=O)c1cc2c(cc1NC(=O)C(C)C)OCCO2 | 2.06* | i | 3.0 | 11.0 | 1.03 | 5.0%
O=C(O)c1ccccc1NCc1ccncc1 | 2.01* | i | 12.0 | 2.0 | 1.01 | 8.0%
Cn1c(Cl)cnc1C(O)c1ccccc1 (stereo not drawn) | 1.07 | i | 8.0 | 14.0 | 1.02 | 8.0%
O=C1CC(c2cccnc2)c2cc3c(cc2N1)OCO3 (stereo not drawn) | 1.08 | + | 12.0 | 10.0 | 1 | 5.0%
CC(=O)c1cc2c(O)c(O)ccc2o1 | 1.17 | i | 7.0 | 3.0 | 1.11 | 3.0%
COCCn1c(=NC(=O)CSC(C)=O)sc2cc(OC)ccc21 | 1.39 | i | 5.0 | 4.0 | 1.15 | 13.0%
COC(=O)c1c(NC(=O)c2ccc(Br)o2)sc(C)c1C | 1.86 | i | 1.0 | 8.0 | 1.04 | 8.0%
CCOC(=O)N1CCN(C(=O)c2cn(CC)c3cc(N4CCN(C)CC4)c(F)cc3c2=O)CC1 | 1.94 | + | 5.0 | 18.0 | 1.04 | 9.0%
